system: Plasmodium falciparum; assay: GSK_TCMDC: Inhibition of Plasmodium falciparum Dd2 in whole red blood cells, using parasite LDH activity as an index of growth. Test compounds present at 2uM; type: functional

SMILES | Inhibition [%]
O=C(Nc1ccc(OC2CCN(Cc3ccc(F)cc3)C2)cc1)c1ccco1.O=C(O)C(F)(F)F (stereo not given) | 69
CCCNCc1ccc(-c2ccc(CN(Cc3ccc4c(c3)OCO4)C(=O)[C@H]3CCCO3)cc2)nc1.O=C(O)C(F)(F)F | 39
Cc1cc(-c2cccc(CNCCc3ccc(Cl)cc3)c2)cnc1N.Cl | 3
COc1cccc(NC(=O)COc2ccc(C(=O)Nc3nc4ccccc4[nH]3)cc2)c1 | 29
FC(F)(F)c1ccc2[nH]c(-c3ccc(-c4cccc(CN5CCC(CCN6CCCCC6)CC5)c4)cc3)nc2c1.O=C(O)C(F)(F)F | 96
CCC1(C)N=C(N)N=C(N)N1c1ccccc1.Cl (stereo not given) | 0
COc1ccc(Cl)cc1NC(=O)Nc1ccnc2ccccc12 | 44
O=C(Nc1cccc(-c2ccc(-c3nc4cc(C(F)(F)F)ccc4[nH]3)cc2)c1)c1cccnc1 | 97
CCCCCNc1ccnc2cc(Cl)ccc12 | 99
COc1ccc(Br)cc1/C=C/C(=O)Nc1ccc2c(c1)CCCN(C)C2 | 10
CN1CCCN(c2ccnc3cc4c(cc23)N(C(=O)c2ccc(Cl)c(Cl)c2)CC4)CC1.Cl | 73
COc1cc(/C=C/C(=O)NCC(CCNc2cc(=O)c3ccccc3[nH]2)NCc2cc(Br)cc(Br)c2)cc(OC)c1 (stereo not given) | 28
Cc1cc(Cl)ccc1N(Cc1ccccc1)c1ccnc(Cl)n1 | 98
CC[C@H]1CN(Cc2ccccc2Br)CC[C@H]1CCCc1ccnc2ccc(O)cc12 | 2
CN1CCC(C(=O)N(Cc2ccc(-c3ccc(CNCCc4ccc(S(C)(=O)=O)cc4)cn3)cc2)Cc2cccc(F)c2)CC1.O=C(O)C(F)(F)F | 90

Source: ChEMBL document CHEMBL1157539, “Thousands of chemical starting points for antimalarial lead identification” (Nature, 2010)
